Bioassay records as filed in PubChem BioAssay.
ATXN2 expr inh: inhibitors of ATXN2 expression; HEK-293 ATXN2-luciferase reporter, luminescence, 24 h; Potency, µM (series often up to 57 µM), for the others: at the highest dose activity change, negative = inhibition, most hits filed as inhibitors; 360,000 tested, 0.72% active; also: potency is read from the fitted curve at half-maximal effect; % is scaled to controls: 0 for no effect and ±100 for the full control effect; nearly all actives have a fitted effect of over 55% in size
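ATXN2-luciferase reporter cells (luciferase flanked by upstream and downstream ATXN2 gene portions) were treated 24 h at 37 °C with compounds at up to 57 uM. SteadyGlo luminescence gave expression; GF-AFC fluorescence gave viability.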
TGFb inhibitor: blocks TGF-b signaling | HepG2 CAGA-GFP TGF-b/SMAD3 reporter, GFP fluorescence, 18 h; TGF-beta stimulated, 500 pg/mL final | Potency, µM (titrated, usually from 46.1 µM), without a hit: at the top dose activity, negative = inhibition, usual class: inhibitors | 410,000 tested, 1.2% active | AID 588855; also: potency is read from the fitted curve at half-maximal effect; % is scaled to controls: 0 for no effect and ±100 for the full control effect; nearly all actives have a fitted effect of over 65% in size
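Using HEPG2 CAGA-GFP reporter cells at 1000 cells/well, we pinned test compounds, stimulated with recombinant TGF-beta (500 pg/mL final) and measured total well GFP after 18 h.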
ATXN viability: reduces viability in counter-screen for ATXN expression inhibitors | 400,000 tested, 0.49% active | Potency, µM (series often up to 56.7 µM), usual class: cytotoxic | S2 cells (HEK-293 line with an ATXN2-luciferase reporter) viability, CellTiter-Fluor protease fluorescence, 24 h | AID 651635; also: potency is read from the fitted curve at half-maximal effect; nearly all actives have a fitted effect of over 40% in size
HepG2 tox-1: HepG2 cytotoxicity, counter-screen for TGF-b inhibitors. Potency, µM (titrated, usually from 46.1 µM), for the others: top-dose activity change, negative = cytotoxicity, most hits filed as cytotoxic. HepG2 CAGA-GFP viability, ATP luminescence, 18 h. AID 588856. 410,000 tested, 0.76% active; also: potency is read from the fitted curve at half-maximal effect
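CellTiter-Glo luminescence gave cytotoxicity after 18 hours at 37 degrees C. The cells were HepG2 CAGA-GFP in 1% FBS DMEM, stimulated with 500 pg/mL TGF-beta after compound addition. %Activity was normalised to no-cell wells (complete cell-killing) and DMSO (no toxicity), and curves were fitted and classified.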
DRD3 agonist: D3 dopamine receptor (human) agonism | P35462 | D3R DiscoveRx beta-arrestin cells, luminescence, 90 min | max activation, % | 410,000 tested, 0.58% active | AID 652048; in the data active = max activation above about 30%; also: 0% is about no effect
Target sequence (P35462 whole entry, looked up): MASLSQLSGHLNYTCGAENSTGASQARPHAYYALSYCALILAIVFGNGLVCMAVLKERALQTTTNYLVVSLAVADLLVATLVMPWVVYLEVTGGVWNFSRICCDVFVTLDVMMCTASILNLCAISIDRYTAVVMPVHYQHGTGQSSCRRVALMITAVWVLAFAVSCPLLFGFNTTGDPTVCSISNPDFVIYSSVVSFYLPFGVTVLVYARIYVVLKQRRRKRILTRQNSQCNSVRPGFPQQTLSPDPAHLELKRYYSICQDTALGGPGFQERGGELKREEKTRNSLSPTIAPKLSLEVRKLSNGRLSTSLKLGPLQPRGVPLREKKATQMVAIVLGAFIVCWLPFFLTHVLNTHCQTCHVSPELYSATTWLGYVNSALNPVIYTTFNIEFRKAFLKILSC
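Cells at 1500/well, incubated overnight, then treated with pinned compounds (dopamine as control) for 90 min at 37 degrees C. DiscoveRx reagent added for 30 - 60 minutes at room temperature; luminescence read.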
DRD3 antagonist: blocks the human D3 dopamine receptor. D3R cells, DiscoveRx beta-arrestin luminescence, antagonist mode; active compounds read low. max response, negative = inhibition, %. 360,000 tested, 2.5% active. AID 652054; in the data active = max response below about -50%; inconclusive = no clear call, values can overlap the other calls; also: % is scaled to controls: 0 for no effect and ±100 for the full control effect
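Cells plated overnight at 1500 cells/well, then exposed to library compounds with dopamine controls for 90 minutes at 37 degrees C. DiscoveRx reagent added for 30–60 minutes at room temperature; luminescence read, quantitative HTS format.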
TGFb confirm: confirmation of TGF-b signaling inhibitors in HepG2 reporter cells; AID 720534; shares compounds with TGFb inhibitor; HepG2 CAGA-GFP TGF-b reporter, GFP fluorescence, 18 h; cells stimulated with TGF-beta, 500 pg/mL; Potency, µM (highest dose often 46.1 µM), for inactives: top-dose activity, negative = inhibition, usual class: inhibitors; 1,600 tested, 63% active; also: potency is read from the fitted curve at half-maximal effect; % is scaled to controls: 0 for no effect and ±100 for the full control effect; nearly all actives have a fitted effect of over 65% in size
HepG2 tox-2: HepG2 cytotoxicity, TGF-b inhibitor counterscreen | HepG2 CAGA-GFP viability, ATP luminescence, 18 h; cells stimulated with TGF-beta, 500 pg/mL | shares compounds with TGFb inhibitor | 1,600 tested, 27% active | Potency, µM (top dose mostly 46.1 µM), without a hit: at the top dose activity, negative = cytotoxicity, actives largely listed as inhibitors; also: potency is read from the fitted curve at half-maximal effect; % is scaled to controls: 0 for no effect and ±100 for the full control effect; nearly all actives have a fitted effect of over 70% in size
CCL64 TGFb inh: orthogonal confirmation of TGF-b inhibitors in CCL64 cells | shares compounds with TGFb inhibitor | Potency, µM (doses to about 46.1 µM), for inactives: at the highest dose activity, negative = inhibition, most hits filed as inhibitors | CCL64 CAGA-GFP reporter, TGF-b stimulated, GFP fluorescence, 18 h | 1,600 tested, 41% active; also: potency is read from the fitted curve at half-maximal effect; nearly all actives have a fitted effect of over 65% in size
COP TGFb inh: validation of TGF-b inhibitors in HepG2 COP promoter reporter; HepG2 COP-GFP TGF-b reporter, GFP fluorescence, 18 h; cells stimulated by added recombinant TGF-beta; Potency, µM (highest dose often 46.1 µM), for the others: top-dose activity, negative = inhibition, usual class: inhibitors; shares compounds with TGFb inhibitor; 1,600 tested, 3% active; also: potency is read from the fitted curve at half-maximal effect; nearly all actives have a fitted effect of over 70% in size
The depositor's hits bear a star; i = inactive; ? = inconclusive; . = not tested or not shown. Shown are actives, neighbours in structure and some others; about 4.8% of the full set was active somewhere. Unless noted, calls follow the shape of the dose curve; as a rule, active = well fitted curve in the direction sought with a large enough effect; inconclusive = small, poorly fitted or top-dose-only effect, or another doubt; inactive = no such curve, though single readings can be large; an effect the other way counts as inactive or inconclusive.

SMILES | ATXN2 expr inh | TGFb inhibitor | ATXN viability | HepG2 tox-1 | DRD3 agonist | DRD3 antagonist | TGFb confirm | HepG2 tox-2 | CCL64 TGFb inh | COP TGFb inh
COc1ccc(-c2cc([C@H]3[C@@H]4C=CCC[C@@]4(C)C(=O)N3Cc3ccccc3)ccc2F)cc1OC | ? | ? | ? | -6% | -1 | 16 | . | . | . | .
CC1(C)CC(=O)C=C(c2ccc(OC(F)(F)F)cc2)C1 | -4% | 4% | i | -3% | 0 | 0 | . | . | . | .
C[C@@H]1CN([C@@H](C)CO)C(=O)c2cccc(NC(=O)Nc3ccc(F)cc3)c2O[C@@H]1CN(C)Cc1ccc(Oc2ccccc2)cc1 | ? | 4µM* | 18µM* | -50% | -14 | -71* | 16µM* | ? | 6.5µM* | 42%
CCOc1ccc(C(=O)NC(=S)Nc2cccc(NC(=O)c3ccco3)c2)cc1[N+](=O)[O-] | -27% | 8.9µM* | i | -17% | -8 | -69* | 8.2µM* | -23% | ? | -7%
Cc1cc(Cl)n2c(nc3ccccc32)c1C#N | ? | 1.8µM* | . | -101% | -16 | -73* | 1.2µM* | 5.2µM* | 1.5µM* | 26µM*
Cc1cc(C)c(NC(=O)CSc2ncc(S(=O)(=O)c3ccc(C(C)(C)C)cc3)c(=O)[nH]2)c(C)c1 | -5% | 6% | i | -33% | -9 | . | . | . | . | .
CC(=O)c1ccc(NC(=O)COC(=O)c2c3c(nc4ccccc24)/C(=C\c2cccs2)CCC3)cc1 | ? | 1.8µM* | i | -37% | -1 | -6 | 6.5µM* | ? | 1.5µM* | 27%
CC(=O)c1cn(CC(=O)Nc2c(C)cccc2C)c2ccccc12 | -17% | ? | i | -16% | 5 | 9 | ? | -10% | -3% | -1%
CCOC(=O)C1=C(CC)Nc2ccccc2N=C1NC(=O)c1cc(C)on1 | 5% | 0% | i | -24% | 8 | 34 | . | . | . | .
CCC(=O)c1ccc(OCC(O)CN2CCOCC2)cc1 (configuration not stated) | 1% | -5% | i | -3% | 1 | 13 | . | . | . | .
COCCN=C1N[C@@H](c2ccc(Br)cc2)C(C(=O)OC)=C(C)N1Cc1ccccc1 | ? | 10µM* | ? | -73% | 0 | 14 | ? | ? | ? | 62%
CC1CCCC(C)N1C(=O)Cn1cc(/C=C2/C(=O)Nc3ccccc32)c2ccccc21 (configuration not stated) | ? | 6.3µM* | ? | -17% | -14 | ? | ? | -21% | ? | 2%
COC(=O)c1c(NC(NC(C)=O)C(Cl)(Cl)Cl)sc2c1CCCC2 (configuration not stated) | -14% | 13µM* | i | -26% | -11 | -24 | 15µM* | -22% | 16µM* | 4%
CCCC(c1nnnn1C(C)(C)C)N1CCN(c2ccccc2)CC1 (configuration not stated) | -9% | -29% | i | -27% | 4 | 3 | . | . | . | .
OCC1OC(n2ccc3c2ncn2ncnc32)C(O)C1O (configuration not stated) | . | 5µM* | i | -64% | -4 | 0 | 1.8µM* | 0.52µM* | 5% | 24%
COc1ccc(NC(=O)c2c(Nc3ccccc3)sc(C(=O)c3ccc(F)cc3)c2N)cc1 | ? | 3.2µM* | i | -58% | -9 | 0 | -22% | -27% | ? | -1%
COc1ccccc1N1CCN(C(=O)c2ccc3c(c2)N(Cc2ccccc2)C(=O)c2ccccc2S3(=O)=O)CC1 | . | . | . | 5% | 4 | . | . | . | . | .
COC(=O)c1ccccc1NC(=O)Nc1ccc(Cl)cn1 | 0% | -2% | ? | -19% | -10 | -8 | . | . | . | .
CCCOc1ccc(C(=O)Nc2cccc(-c3nc4ccccc4[nH]3)c2)cc1 | ? | ? | ? | -8% | -2 | . | . | . | . | .
O=C(O)C1=C(C2CCCCC2)C(=O)c2ccccc21 | 4% | 9% | i | -21% | -1 | 3 | . | . | . | .
CC1(C)Cc2ccccc2C2=NNC(=O)C2=N1 | ? | 3.2µM* | ? | -89% | -15 | -29 | 4.6µM* | 7.3µM* | ? | 12µM*
CN(C)c1ncnc2c1ncn2C1OC(CO)C(O)C1O (configuration not stated) | 59% | 0.63µM* | ? | -69% | 2 | 6 | 0.65µM* | 5.8µM* | ? | 5%
O=C(Nc1ccc(Cl)cc1)N(Cc1nc2ccccc2c(=O)[nH]1)Cc1cccs1 | -20% | 10µM* | ? | 8% | 1 | 30 | 21µM* | ? | ? | 38%
Clc1ccc(-n2nnnc2-c2cnc(-c3ccncc3)nc2-c2cccs2)cc1 | -11% | -17% | i | -30% | 0 | 10 | . | . | . | .
